Where two headings read alike, the source gives them in different places.

These results are taken from article PMC11062922 (Nature Chemical Biology, 2023).

Test [1] relates to AAK1. More on the design: species or system human, MV4-11 + K-562 + COLO205 + SK-N-BE2 + OVCAR-8. The conditions noted are these: read-out: apparent Kd, compound concentrations: 100 nM and 1000 nM (sheet 'Samples'), n = 1.
Test [2] relates to CLK1. Also on record: species or system human, MV4-11 + K-562 + COLO205 + SK-N-BE2 + OVCAR-8. The conditions noted are these: read-out: apparent Kd, compound concentrations: 100 nM and 1000 nM (sheet 'Samples'), n = 1.
Test [3] has as its system CLK4. More on the design: species or system human, MV4-11 + K-562 + COLO205 + SK-N-BE2 + OVCAR-8. To be noted: read-out: apparent Kd, compound concentrations: 100 nM and 1000 nM (sheet 'Samples'), n = 1.
Test [4] concerns CSNK2A1;CSNK2A3. Also on record: species or system human, MV4-11 + K-562 + COLO205 + SK-N-BE2 + OVCAR-8. To be noted: read-out: apparent Kd, compound concentrations: 100 nM and 1000 nM (sheet 'Samples'), n = 1.
In test [5] the test system is CSNK2A2. More on the design: species or system human, MV4-11 + K-562 + COLO205 + SK-N-BE2 + OVCAR-8. The conditions noted are these: read-out: apparent Kd, compound concentrations: 100 nM and 1000 nM (sheet 'Samples'), n = 1.
The target of test [6] is Q6ZSR9 (human, UniProt Q6ZSR9). More on the design: species or system MV4-11 + K-562 + COLO205 + SK-N-BE2 + OVCAR-8. To be noted: read-out: apparent Kd, compound concentrations: 100 nM and 1000 nM (sheet 'Samples'), n = 1.
The test system of test [7] is ABL1. More on the design: species or system human, MV4-11 + K-562 + COLO205 + SK-N-BE2 + OVCAR-8. The conditions noted are these: read-out: apparent Kd, compound concentrations: 100 nM and 1000 nM (sheet 'Samples'), n = 1.
In test [8] the test system is ABL2. Also on record: species or system human, MV4-11 + K-562 + COLO205 + SK-N-BE2 + OVCAR-8. The conditions noted are these: read-out: apparent Kd, compound concentrations: 100 nM and 1000 nM (sheet 'Samples'), n = 1.
Test [9] has as its system BCR. More on the design: species or system human, MV4-11 + K-562 + COLO205 + SK-N-BE2 + OVCAR-8. To be noted: read-out: apparent Kd, compound concentrations: 100 nM and 1000 nM (sheet 'Samples'), n = 1.
In test [10] the test system is FYN. More on the design: species or system human, MV4-11 + K-562 + COLO205 + SK-N-BE2 + OVCAR-8. The conditions noted are these: read-out: apparent Kd; compound concentrations: 100 nM and 1000 nM (sheet 'Samples'), CATDS: 1.9244455455098501E-2; n = 1.
For test [11], the system named is GAK. More on the design: species or system human, MV4-11 + K-562 + COLO205 + SK-N-BE2 + OVCAR-8. To be noted: read-out: apparent Kd, compound concentrations: 100 nM and 1000 nM (sheet 'Samples'), n = 1.
For test [12], the system named is HCK. Also on record: species or system human, MV4-11 + K-562 + COLO205 + SK-N-BE2 + OVCAR-8. The conditions noted are these: read-out: apparent Kd; compound concentrations: 100 nM and 1000 nM (sheet 'Samples'), CATDS: 1.6425065187182699E-2; n = 1.
Test [13] relates to LCK. More on the design: species or system human, MV4-11 + K-562 + COLO205 + SK-N-BE2 + OVCAR-8. To be noted: read-out: apparent Kd; compound concentrations: 100 nM and 1000 nM (sheet 'Samples'), CATDS: 3.58702015349356E-2; n = 1.
Test [14] deals with PTK6. More on the design: species or system human, MV4-11 + K-562 + COLO205 + SK-N-BE2 + OVCAR-8. To be noted: read-out: apparent Kd; compound concentrations: 100 nM and 1000 nM (sheet 'Samples'), CATDS: 1.42958167275793E-2; n = 1.
The test system of test [15] is RIPK2. Also on record: species or system human, MV4-11 + K-562 + COLO205 + SK-N-BE2 + OVCAR-8. To be noted: read-out: apparent Kd, compound concentrations: 100 nM and 1000 nM (sheet 'Samples'), n = 1.
Test [16] relates to RIPK3. Also on record: species or system human, MV4-11 + K-562 + COLO205 + SK-N-BE2 + OVCAR-8. To be noted: read-out: apparent Kd, compound concentrations: 100 nM and 1000 nM (sheet 'Samples'), n = 1.
Test [17] relates to TNK1. More on the design: species or system human, MV4-11 + K-562 + COLO205 + SK-N-BE2 + OVCAR-8. To be noted: read-out: apparent Kd; compound concentrations: 100 nM and 1000 nM (sheet 'Samples'), CATDS: 3.1602555545839801E-2; n = 1.
In test [18] the test system is YES1. More on the design: species or system human, MV4-11 + K-562 + COLO205 + SK-N-BE2 + OVCAR-8. The conditions noted are these: read-out: apparent Kd; compound concentrations: 100 nM and 1000 nM (sheet 'Samples'), CATDS: 2.5454428176696801E-2; n = 1.

Sequence of Q6ZSR9 (Q6ZSR9 whole entry, looked up): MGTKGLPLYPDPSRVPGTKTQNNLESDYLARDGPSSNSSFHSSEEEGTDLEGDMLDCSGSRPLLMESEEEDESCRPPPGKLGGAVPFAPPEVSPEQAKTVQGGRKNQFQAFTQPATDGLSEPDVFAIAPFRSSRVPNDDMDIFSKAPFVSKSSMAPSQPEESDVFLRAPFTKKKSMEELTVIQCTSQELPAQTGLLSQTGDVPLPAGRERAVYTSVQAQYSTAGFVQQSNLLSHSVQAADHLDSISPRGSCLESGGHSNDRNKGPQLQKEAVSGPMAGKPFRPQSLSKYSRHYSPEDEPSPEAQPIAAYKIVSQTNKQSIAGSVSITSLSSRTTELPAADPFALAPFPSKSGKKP

As for `COc1ccccc1CNC1=NC(=O)/C(=C/c2ccc3ncccc3c2)S1` [RO4503315-000], the potency estimated from few doses is 908 nM in [1] (CATDS: 7.6030940071323702E-2); 30.8 nM in test [2] (CATDS: 0.30628277203205201); 14.8 nM in test [3] (CATDS: 0.47450505844259699); 197 nM in test [4] (CATDS: 0.129899516900844); 231 nM in test [5] (CATDS: 0.121862828094444); 858 nM in test [6] (CATDS: 7.7270195347091397E-2).
`COc1cc(Nc2nccc(N3CCC(NC(=O)c4cccc(C#N)c4)C3)n2)cc(OC)c1OC` (stereo not drawn) [GSK1379751A]: the potency estimated from few doses in test [1] (CATDS: 0.20949591044902) is 786 nM; in test [6] (CATDS: 0.206433255862257), 810 nM.
With `CC(C)c1nc(-c2cccc(NS(=O)(=O)c3ccccc3)c2)c(-c2ccnc(Nc3ccc4c(c3)CN(C)CC4)n2)s1` [GSK1649598A], the potency estimated from few doses in test [7] (CATDS: 2.01463365951845E-2) is 368 nM; in test [8] (CATDS: 3.9720351054025098E-2), 93.8 nM; in [9] (CATDS: 1.4720639450574301E-2), 924 nM; in [10], 413 nM; in test [11] (CATDS: 0.115621915519597) it was 19.8 nM; in [12], 643 nM. Besides, the potency estimated from few doses in test [13] was 112 nM; in [14] it was 1030 nM; in [15] (CATDS: 2.88864910940058E-2), 167 nM; in test [16] (CATDS: 1.96372512533491E-2) it was 392 nM; in [17], 141 nM; in test [18] it was 216 nM.
As to `O=C1N=C(NCc2ccccc2Cl)S/C1=C\c1ccc2ncccc2c1` [RO4506917-000], the potency estimated from few doses in test [1] (CATDS: 0.11408276718016799) is 696 nM; in test [2] (CATDS: 0.13615422717459799), 443 nM; in test [3] (CATDS: 0.16237253930463899) it was 307 nM; in test [4] (CATDS: 0.21358904197946299), 190 nM; in test [5] (CATDS: 0.17001055355195799), 281 nM; in test [6] (CATDS: 9.7347252089560202E-2), 1190 nM.
In the case of `O=C1N=C(NCc2ccccc2)S/C1=C\c1ccc2ncccc2c1` [RO4442080-000], the potency estimated from few doses is 1380 nM in test [1] (CATDS: 8.89289230622759E-2); 521 nM in test [2] (CATDS: 0.13842928601840401); 701 nM in [3] (CATDS: 0.11834941417905); 438 nM in test [4] (CATDS: 0.15313565978355501); 351 nM in test [5] (CATDS: 0.175887275734743); 815 nM in test [6] (CATDS: 0.110093670656788).
On to `O=C1N=C(NCCc2cccc(Cl)c2)S/C1=C\c1ccc2ncccc2c1` [RO4509201-000], for which the potency estimated from few doses in test [1] (CATDS: 5.6248629663802403E-2) is 1640 nM; in test [2] (CATDS: 0.11223755313714801) it was 275 nM; in [3] (CATDS: 0.15614566648302999) it was 153 nM; in test [4] (CATDS: 0.170383689424982), 133 nM; in [5] (CATDS: 0.201313292648233) it was 103 nM.
Turning to `Cn1cc(C2=C(c3cn(CCCO)c4ccccc34)C(=O)NC2=O)c2ccccc21` [RO0317377-000], the values for the potency estimated from few doses in test [1] (CATDS: 0.115071291343016) and in test [6] (CATDS: 0.107617362332997) were 1300 nM and 1540 nM, respectively.
With `Cc1nn(C)c2cc(N(C)c3ccnc(Nc4cccc(S(N)(=O)=O)c4)n3)ccc12.Cl` [GW770220A], the potency estimated from few doses was 632 nM in test [1] (CATDS: 0.34831040930344798) and 507 nM in [6] (CATDS: 0.39212964610314199).
As to `COc1cc(Nc2ccnc3cc(-c4ccncc4)ccc23)cc(OC)c1OC.Cl` [GW494610A], the potency estimated from few doses in [7] (CATDS: 2.4379025884203698E-2) was 1070 nM; in [8] (CATDS: 2.97420098626874E-2), 523 nM; in test [9] (CATDS: 4.8840213207685099E-2) it was 133 nM; in test [11] (CATDS: 0.18484170134518799), 10.7 nM; in test [15] (CATDS: 0.24490143470797801), 7.12 nM; in test [16] (CATDS: 2.5857205413597002E-2), 848 nM.
As to `CNC1=NC(=O)/C(=C/c2ccc3ncccc3c2)S1` [RO4595949-000], the potency estimated from few doses in test [1] (CATDS: 6.4601129134093493E-2) was 737 nM; in test [2] (CATDS: 0.21110804330204799), 68.5 nM; in test [3] (CATDS: 7.8220573800827503E-2), 429 nM; in test [4] (CATDS: 0.13596728585800399), 136 nM; in test [5] (CATDS: 0.13149975380310699), 144 nM; in test [6] (CATDS: 0.14278895493122401), 125 nM.
With `O=C1N=C(NCC(CO)c2ccccc2)S/C1=C\c1ccc2ncccc2c1` (stereo not drawn) [RO4582641-000], the potency estimated from few doses in [1] (CATDS: 0.17753366584660099) was 89.4 nM; in [2] (CATDS: 0.190725453373879) it was 79.6 nM; in test [3] (CATDS: 7.8741262727809305E-2) it was 590 nM; in [4] (CATDS: 0.138008161076002), 140 nM; in test [5] (CATDS: 0.126393310474474) it was 167 nM; in test [6] (CATDS: 0.16856489309537501) it was 97.6 nM. Moreover, the potency estimated from few doses in test [15] (CATDS: 7.9715899202970897E-2) was 565 nM.
